A selection: hits, their analogues and other compounds. The true share with any hit is near 2.4%.
POLH inh: qHTS for Inhibitors of Polymerase Eta | Potency, µM (series often up to 114 µM), hits mostly inhibitors | AID 588591, 2011 | DNA polymerase eta (Homo sapiens), Q9Y253 | 390,000 compounds, 1.2% hits | recombinant Pol eta, fluorescent DNA replication assay
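Pol eta at 10 nM preincubated with compounds 15 min at room temperature; reaction started with fluorescent substrate (50 nM final) and read kinetically at 0 and 10 min.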
Pol beta inh: qHTS Assay for Inhibitors of DNA Polymerase Beta | P06746 | Pol beta primer extension/strand displacement, fluorescence kinetic | Potency, µM (highest dose often 114 µM), actives largely listed as inhibitors | 340,000 compounds, 1.3% hits | AID 485314, 2010
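Pol beta (10 nM) was preincubated with compound for 15 min at room temperature. The reaction was then started with 50 nM substrate and read immediately and after a further 10 min at room temperature.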
POLK inh: qHTS for Inhibitors of Polymerase Kappa | purified Pol kappa, fluorescent DNA synthesis assay, 10 min | Potency, µM (top dose mostly 107 µM), hits mostly inhibitors | 400,000 compounds, 0.53% hits | DNA polymerase kappa (Homo sapiens), Q9UBT6 | AID 588579, 2011
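Kinetic fluorescence readout at 0 and 10 min followed reaction start with substrate at 50 nM final. Beforehand, enzyme (10 nM Pol kappa) stood 15 min with compound at room temperature; buffer-only wells were negative controls.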
WRN helicase inh: qHTS for Inhibitors of WRN Helicase | Bifunctional 3'-5' exonuclease/ATP-dependent helicase WRN (Homo sapiens), Q14191 | WRN helicase unwinding, fluorescent forked duplex, kinetic | Potency, µM (titrated, usually from 114 µM), usual class: inhibitors | 360,000 compounds, 0.46% hits | AID 651768, 2012; note: nearly all actives have a fitted effect of over 55% in size
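WRN at 20 nM final was preincubated with compound for 15 min at room temperature; reaction started with 100 nM forked duplex oligonucleotide carrying fluorophore and quencher plus 2 mM ATP (final). Unwinding followed kinetically by red fluorescence (ex 525/em 598 nm).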
FEN1 inh: qHTS Assay for the Inhibitors of Human Flap endonuclease 1 (FEN1). Recombinant FEN1 flap cleavage, fluorescence, 15 min. Potency, µM (doses to about 114 µM), most hits filed as inhibitors. 390,000 compounds, 0.35% hits. AID 588795, 2011; note: nearly all actives have a fitted effect of over 65% in size
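In this screen, 50 nM flap DNA substrate was added to 10 nM FEN1 pretreated with compound for 15 min at room temperature; cleavage was followed with reads at 0 and 15 min, and Hill fitting gave concentration–response parameters.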
Pol iota inh: qHTS for Inhibitors of Polymerase Iota; DNA polymerase iota (Homo sapiens), Q9UNA4; Pol iota fluorescent replication assay, 10 min; Potency, µM (top dose mostly 115 µM), hits mostly inhibitors; 390,000 compounds, 1% hits
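Fluorescent replication assay read twice, at 0 min and 10 min after adding 50 nM (final) substrate. Enzyme (10 nM) and compounds were first incubated 15 min at room temperature; enzyme-free buffer wells were negative controls.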
Each line names hits and unclear results; the compound was inactive in the other large screens. Calls come from the whole dose curve; as a rule, active = well fitted curve in the direction sought with a large enough effect; inconclusive = small, poorly fitted or top-dose-only effect, or another doubt; inactive = no such curve, though single readings can be large; an effect the other way counts as inactive or inconclusive.

O=c1cc(-c2ccc(O)c(O)c2)oc2ccccc12	POLK inh 14µM (no result: POLH inh, Pol beta inh, WRN helicase inh, FEN1 inh, Pol iota inh)
Clc1ccc(N=c2ssnc2Cl)nc1	FEN1 inh inconclusive
Cn1c(=O)c2cc(C(=O)NC3CCCCCC3)sc2c2ccccc21	POLH inh inconclusive, Pol beta inh 8.9µM (no result: WRN helicase inh)
CCCCCn1c(=N)c(S(=O)(=O)c2ccccc2)cc2c(=O)n3cccc(C)c3nc21	none (no result: WRN helicase inh)
O=C(Nc1ccc(-c2nc3cc(NC(=O)c4cccs4)ccc3o2)cc1)c1cccs1	none
Cc1ccc(S(=O)(=O)C(CNC(=O)COc2ccccc2)c2ccco2)cc1 (configuration not stated)	none (no result: WRN helicase inh)
COc1ccc2cc(OCC(=O)NNC(=O)Nc3ccc(OC)c(OC)c3)ccc2c1	POLH inh inconclusive, Pol beta inh 50µM, FEN1 inh inconclusive, Pol iota inh 20µM
Cc1ccc(C2=NN(C(=O)CCCC(=O)O)C(c3ccco3)C2)cc1 (configuration not stated)	Pol beta inh 89µM
O=C(NN1C(=O)/C(=C/C=C/c2ccccc2)SC1=S)c1ccncc1	Pol iota inh inconclusive
Cc1ccc(NS(=O)(=O)c2cccc(C(=O)OCC(=O)NCc3ccco3)c2)cc1	POLH inh inconclusive, POLK inh inconclusive, Pol iota inh inconclusive
O=C(COC(=O)c1ccc(Cl)nc1)Nc1ncc(Cl)cc1Cl	POLH inh 35µM, Pol beta inh inconclusive
CN(C(=O)Cc1ccccc1OC(=O)c1ccccc1)c1ccccc1I	none (no result: POLH inh, Pol beta inh, WRN helicase inh)
O=C1C2C3C=CC(C4CC34)C2C(=O)N1/N=C/c1ccc(-c2ccc(F)cc2[N+](=O)[O-])o1 (configuration not stated)	none
COc1ccc(OC)c(/C=c2\sc3nc(-c4cccs4)nn3c2=O)c1	POLH inh inconclusive, Pol beta inh inconclusive
CCOC(=O)c1ccc(Nc2ncccc2[N+](=O)[O-])cc1	none
COc1ccc(C(=O)c2nccc3cc(OC)c(OC)cc23)cc1OC	POLH inh inconclusive, Pol iota inh inconclusive (no result: Pol beta inh)
Cc1cc(Oc2nc3ccccn3c(=O)c2/C=C(\C#N)c2nc3ccccc3s2)ccc1Cl	none (no result: WRN helicase inh)
O=C(NC1CCCCC1)c1c2c(nc3ccccc13)CCC2	POLH inh inconclusive, Pol beta inh 20µM, Pol iota inh 79µM
COc1ccc2nc(C)cc(N/N=C/c3ccccc3)c2c1	POLH inh inconclusive, POLK inh inconclusive, WRN helicase inh inconclusive, FEN1 inh 35.5µM (no result: Pol beta inh)
CN(CCC#N)c1ccc(/C=C/c2ccnc3ccccc23)cc1	none (no result: POLH inh, Pol beta inh, WRN helicase inh)
COc1ccc(CNc2ccccc2)cc1Br	none
CCOC(=O)CNS(=O)(=O)c1cc(-c2nn(C)c(=O)c3ccccc23)ccc1C	POLH inh inconclusive, Pol beta inh 35µM, POLK inh inconclusive, Pol iota inh 25µM
O=C(O)/C(=C\c1ccc(Cl)cc1)c1ccc(S(=O)(=O)N2CCCC2)s1	POLH inh inconclusive, POLK inh inconclusive (no result: Pol beta inh)
Cc1ccc(OCC(=O)Nc2ccc(NC(=O)c3ccco3)cc2)c(C)c1	POLH inh inconclusive, Pol beta inh 28µM, Pol iota inh inconclusive
CC(=O)Nc1ccc(S(=O)(=O)N2CCNC(=O)C2)cc1	none (no result: Pol beta inh)
O=C(NCC(c1ccc2c(c1)OCO2)N1CCOCC1)C(=O)Nc1ccccc1 (configuration not stated)	Pol iota inh 18µM (no result: WRN helicase inh)
COc1ccc(S(=O)(=O)N(CC(=O)N2CCC(C)CC2)c2ccc(C)cc2)cc1	none (no result: WRN helicase inh)
